Results taken from ChEMBL document CHEMBL4513216, “Probing the Open Global Health Chemical Diversity Library for Multistage-Active Starting Points for Next-Generation Antimalarials” (ACS Infect Dis, 2020).
The campaign covered roughly 69,000 compounds. About 8,600 (12%) showed an effect of 50% or more. Shown is part of a subset that was picked to be rich in strong results.

Tested on: Plasmodium berghei
Experiment: Screen against P. berghei liver stage (PbLuc), transformed with Luciferase, at 10uM
Assay type: functional, HepG2
Conditions: tested at 10 uM

Compound	INHIBITION [%]
O=C1CCC2(CCC(NC(=O)NCc3cccnc3)CC2)N1 (stereo not given)	35.8
CC(C(=O)Nc1ccc(N2CCCC2)nc1)n1cncn1 (stereo not given)	56.1
CCOCC1c2c(ncn2C)CCN1C(=O)c1cnc(C)cn1 (stereo not given)	57.5
FC(F)(F)C1CN(Cc2cnc3c(-c4ccccc4)cnn3c2)CCO1 (stereo not given)	25.9
Cc1nc(N(CCC(N)=O)Cc2ccccc2)c2nc(C)oc2n1	48.8
O=C(c1ccco1)N1CCc2onc(Cn3cccn3)c2C1	21.5
Cc1ccc(C(=O)NCc2cccnc2N(C)C)s1	-85
O=C(NCCn1nc(C2CCNC2)c2cccnc21)c1ccccn1 (stereo not given)	3.91
Cc1cc(CNC(=O)Cc2cccs2)ccc1S(C)(=O)=O	-3.68
CS(=O)(=O)N[C@@H]1CCO[C@]2(CCN(C(=O)c3cscn3)C2)C1	35.7
COc1ccc2cnn(CC(=O)NC3CCCC3)c(=O)c2c1OC	40.5
Cc1cc(C)n(Cc2ccc(-c3noc(C(=O)NCCCO)n3)cc2)n1	33
N#Cc1cccc(N2CCCC3(CCC(=O)N(C4CCCC4)C3)C2)n1 (stereo not given)	18.9
CN(C)S(=O)(=O)N1C[C@H]2CC[C@@H](C1)N(Cc1ccc3c(c1)OCCO3)C2	20.6
Cc1ccc(NC(=O)CNC(C)CN2CCOCC2)c(F)c1 (stereo not given)	41.5
Cc1ccc(CCC(=O)N2CCC(Nc3cccnn3)CC2)cc1	52.5
CN(C)c1cnn(CC(=O)N2CCN(c3ccccc3)CC2)c(=O)c1	53.7
CCc1nccn1C1CCCN(C(=O)c2ccc3c(c2)OCO3)C1 (stereo not given)	34.9
CC(NC(=O)NCCOc1ccc(Cl)cc1)c1nncn1C (stereo not given)	39.7
Cc1nnc(C2Cc3ccccc3CN2Cc2nc(C(C)C)no2)o1 (stereo not given)	-10.1
CCOCC(=O)N1C[C@@H](O)[C@H](NC(C)=O)C1	4.41
O=C(Cc1ccccc1)N1CCC2(CC1)CC(Nc1cnccn1)CO2 (stereo not given)	31.5
CC(=O)Nc1sccc1C(=O)C(C)(C)C	77.7
CC(C)c1nnc2n1CCN(C(=O)c1cc3cc(F)ccc3[nH]1)C2	45.7
COc1ccc(OC)c(CCNc2ncc(S(N)(=O)=O)s2)c1	-19.9
CC(C)N1CCC(CC(=O)N(C)C(C)c2cncs2)CC1 (stereo not given)	-3.58
Cc1cc(C)n2ncc(CN3C[C@@H](O)[C@H](Oc4ccccc4)C3)c2n1	-5.71
Cc1ccc(N2CCCC(N(C)Cc3nc(C)c(C)o3)C2)nn1 (stereo not given)	40.9

Compound	INHIBITION [%]
Cc1nc(CN2CCC(c3cc(N4CCCC4)ncn3)CC2)cs1	-37.9
CC(=O)N1CCC(c2nnc3ccc(C(=O)NCCN(C)C)cn23)C1 (stereo not given)	59.3
CNC(=O)CCc1cc(C)nc(C2CCN(C3CCCCC3)CC2)c1	15.58
C1CC(CN2CCc3c(nnn3CC3CC3)C2COCC2CC2)C1 (stereo not given)	43.3
Cc1oc(-c2ccsc2)nc1CNCCn1cccn1	53.4
CC(C)(C)n1ncc2c1CCCC2NCc1cccc2c1OCO2 (stereo not given)	20.2
Cc1ccc(C(=O)NCC(c2cnn(C)c2)N(C)C)c(O)c1 (stereo not given)	1.19
CC(C)C(Nc1nc(C(F)(F)F)nc2ccccc12)C(=O)O (stereo not given)	22.3
c1cnn(CC2CN(c3ncnc4[nH]ccc34)CCO2)c1 (stereo not given)	13.3
CN(C)c1ccc(-c2cc(=O)n3c(n2)CCCCC3)cc1	35.1
COCCCNC(=O)CN1CCSC(c2ccccc2)C1 (stereo not given)	3.88
COc1ccc(OC)c(C(=O)N2C[C@@H]3CC[C@H]2CN(C)C3)c1	9.56
Cc1ccc(S(=O)(=O)N2CC[C@@H]3C[C@H](NC(=O)c4ccncc4)[C@@H]32)cc1	20.4
COCCNc1cc(-c2ccccc2C(N)=O)c2cc[nH]c2n1	60.3
CN1C(=O)CCCC12CCCN(C(=O)c1ccc3c(c1)OCO3)C2 (stereo not given)	-36.8
Cn1cc(CN2CCCC(CCc3ccccc3C(F)(F)F)C2)cn1 (stereo not given)	43
COCC(=O)N1C[C@H]2CNC[C@@]2(C(=O)NCc2cccc3[nH]ccc23)C1	13.1
CC(C)c1noc(CCC(=O)Nc2cc(C(F)(F)F)c[nH]c2=O)n1	41.5
Cc1[nH]nc(CCC(=O)NCC2CCCN(C3CCCC3)C2)c1C (stereo not given)	41.6
CNC(=O)[C@H]1C[C@@H]2CCN(c3nnc(C)s3)C[C@@H]2O1	21.8
CCCn1ncc(-c2ccnc(NC3CC(C)(C)NC(C)(C)C3)n2)c1C	80.1
CSCc1nc(CCNC(=O)C(N)c2c(C)n[nH]c2C)cs1 (stereo not given)	21.2
CN(Cc1ccc2c(c1)OCO2)Cc1nc2c(cnn2C)c(=O)[nH]1	13.9
CN1CCC(N(C)C(=O)CCc2ccc(F)c(F)c2)C1=O (stereo not given)	17.9
Cc1cc(-c2cnc(NC3CC3)nc2-c2ccoc2C)on1	58.1
Cc1ccc(C2=CCN(C(=O)C3CCN(C)C(=O)C3)CC2)cc1 (stereo not given)	-14.7
Cc1nc2c(c(N(C)C)n1)CCN(C(=O)CN1CCC(O)CC1)C2	45.3
